Results filed as inconclusive are left out. The call rests on the fitted dose curve; in most records, active means well fitted curve in either direction with a large enough effect (not every such curve was filed as active); inconclusive means small, poorly fitted or top-dose-only effect, or another doubt; inactive means flat fitted curve, though single readings scatter.
experiment: AP1 Signaling Pathway (AID 357); settings: ME-180 AP-1-bla reporter, EGF-induced, beta-lactamase ratio, 5 h; at 7.69 µM (top of the series) unless noted;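 further: ME-180 reporter cells stimulated with EGF at its EC50 level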
Description: NCGC Assay Overview: Activator protein-1 (AP-1), a transcription factor, plays an important role in tumor genesis by regulating genes involved in cell proliferation, differentiation, apoptosis, and angiogenesis. AP-1 activity is induced by a complex network of signaling pathways that involves extracellular signals, such as growth factors. The AP-1 protein complex formed from c-Fos and c-Jun binding to the AP-1 response element results in transcriptional activation of genes containing such elements within their promoter. Low molecular weight molecules have been discovered and developed to modulate various components of these signaling pathways, for example, MAP kinase inhibitors. However, many points of pathway modulation remain untested due to the lack of chemical probes making this signaling locus of general interest. Using a beta-lactamase reporter-gene under control of the AP-1 response element, a cell-based assay [CellSensor(TM) AP-1-bla ME-180 developed by Invitrogen Corp.] was used to measure EGF-induced signaling. Library compounds were measured for their ability to modulate positively or negatively the action of EC50 EGF on reporter gene activity. Compounds were screened in a titration series in 1536-well format. Positive and negative modulators were identified based on the AC50 values derived from the screening data.
NCGC Assay Protocol Summary: 2500 cells/5uL in Opti-MEM medium containing 0.5% dialyzed FBS, 0.1 mM NEAA, 1 mM sodium pyruvate and 10 mM HEPES was dispensed into 1536-well plates and cells were cultured at 37 degrees Celsius overnight. […] After centrifugation at 1000 rpm for 2 seconds the plates were incubated at 37 degrees Celsius for 5 hours. 1 uL of CCF4-dye mixture was added to each well. After incubated at room temperature for 2.5 hours the plates were measured on an EnVision plate reader at Excitation 405nm, Emission1=460nm and Emission 2=530nm. The %Activity was determined from the ratio of 460nm/530nm.
On the % scale 0 is the no-effect control and ±100 the full control effect.

Activity change, negative = inhibition, inactive:
c1ccc(CNc2nc(-c3ccc4c(c3)OCO4)nc3ccccc23)cc1 -7.19%, N#Cc1cccc(NC(=O)N2CCCC3(CCN(C(=O)c4ccco4)CC3)C2)c1 -14.7%, CC(C)CN1CCCC2(CCN(C(=O)c3ccco3)CC2)C1 -0.809%, O=C(c1cnccn1)N1CCC[C@@]2(CCN(Cc3ccncc3)C2)C1 -3.77%, c1cncc(-c2cc(-n3ccnc3)ncn2)c1 -4.01%, CC(C)COC[C@H](CN(Cc1ccccc1)c1ccccc1)N1CCCC1 15.1% [at 38 µM], COc1cccc(Cn2c(=O)cnc3cnc(OCc4ccccc4)nc32)c1 -24.3%, CC(C)CN1CCC2(CC1)CCN(C(=O)c1ccco1)CC2 10.1%, COC(=O)N1CCC2(CC1)CCN(C(c1ccccc1)c1ccccc1)CC2 -7.14%, COc1ccc(Oc2ncc3nc(-c4cc(F)cc(F)c4)c(=O)n(C[C@H]4CCCO4)c3n2)cc1 -5.29%, Cc1cccc(CNc2ncncc2-c2cccnc2)c1 11.8%, Cc1noc(C)c1-c1nc(Nc2ccc(F)cc2)c2ccccc2n1 -5.88%, CN(C)C(=O)c1ccc(-c2cncnc2Nc2ccccc2)cc1 -7.47%, COc1ccc(NC(=O)N2CC3(CCN(S(=O)(=O)c4ccccc4)CC3)C2)cc1 -1.69%, Cc1cnc(CNc2ncncc2-c2ccccc2C)cn1 3.21%, COCCn1c(=O)c(-c2cccc(Cl)c2)nc2cncnc21 -9.58%, CN(C)[C@H]1C(=O)C(C(=O)NCN2CCCC2)=C(O)[C@]2(O)C(=O)C3=C(O)c4c(O)cccc4[C@@](C)(O)[C@H]3C[C@@H]12 4.94% [at 17.2 µM], CN(Cc1ccco1)c1ncncc1-c1cccc(NS(C)(=O)=O)c1 -8.59%, CN1CCCC2(CCN(S(=O)(=O)c3ccccc3)CC2)C1 17.6%, CC(=O)N1CCC2(CCCN(c3ccncc3)C2)CC1 -16.6%, c1cn(-c2cc(-c3ccc4c(c3)OCO4)ncn2)cn1 13.6%, O=c1c(CCc2ccccc2)nc2cnc(N3CCOCC3)nc2n1C[C@H]1CCCO1 -13.7%, COCC(=O)N1CCC2(CC1)CN(c1ccncc1)C2 -2.96%, COCCNc1ncnc2ccc(-c3ccccc3CN(C)C)cc12 -22.6%, COc1ccccc1CN1CCCC2(CCN(C(=O)c3c(C)noc3C)CC2)C1 -9.04%, COc1ccc(NC(=O)N2CC3(CCN(C(=O)c4cccc(F)c4)CC3)C2)cc1 -7.57%, COc1ccc(NC(=O)N2CC[C@@]3(CCCN(C(C)=O)C3)C2)cc1 -3.83%, COc1cccc(-c2cncnc2NCc2cnc(C)cn2)c1 -11.3%, COC(=O)N1CCC2(CC1)CN(c1ccncc1)C2 1.61%, COc1ccc(C(=O)N2CCC3(CCN(CC(C)C)CC3)CC2)cc1 -18%, COc1ccccc1CCn1c(=O)c(-c2ccc(F)c(F)c2)nc2cncnc21 -18.1%, COCCn1c(=O)c(-c2cc(F)cc(F)c2)nc2cncnc21 -5.19%, CN(C)C(=O)c1ccc(-c2cc(N(C)Cc3ccco3)ncn2)cc1 -8.02%, COC(=O)N1CCC2(CCCN(c3ccncc3)C2)CC1 -3.28%

same assay, conditions: ME-180 AP-1-bla reporter, EGF-induced, beta-lactamase ratio, 5 h; at 17.2 µM (top of the series)

Activity change, negative = inhibition, inactive:
C[C@@]12CCC(=O)C=C1CC[C@@H]1[C@@H]2[C@H](O)C[C@]2(C)[C@@H]1CC[C@]2(O)C(=O)CO 1.82%, N[C@@H](CO)C(=O)NNCc1ccc(O)c(O)c1O 2.07%, C[C@@H](C(=O)O)c1cccc(C(=O)c2ccccc2)c1 5.98%

same assay, conditions: ME-180 (cervical carcinoma) AP-1-bla reporter, EGF-induced, beta-lactamase ratio, 5 h; at 38 µM (top of the series)

Activity change, negative = inhibition, inactive:
C[C@@]12CCC(=O)C=C1CC[C@@H]1[C@@H]2[C@H](O)C[C@]2(C)[C@@H]1CC[C@]2(O)C(=O)CO 1.86%, N[C@@H](CO)C(=O)NNCc1ccc(O)c(O)c1O 14.8%, C[C@@H](C(=O)O)c1cccc(C(=O)c2ccccc2)c1 9.29%

Source: PubChem BioAssay (NCATS)
